Experiment [1] in a line: Human pregnane X receptor (PXR) small molecule agonists, qHTS cell viability counter screen (AID 1346977). Further: nearly all actives have a fitted effect of over 50% in size. In a few lines: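 PXR-Luc HepG2, 2,000 cells/well, 5% charcoal-stripped FBS; 5hr settle; cpd 24hr, 37C/5% CO2; CellTiter-Fluor at 23hr, read 1hr later (fluorescence).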
A general note: In qHTS, concentration-response curves come from the screen itself.

The nature of experiment [2]: Caspase-3/7 induction in HepG2 cells by small molecules, qHTS assay (AID 1346978). Further: nearly all actives have a fitted effect of over 15% in size. In a few lines: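 Caspase-3/7 induction was measured by Caspase-Glo 3/7 luminescence (30 min, room temperature) after a 17 hr compound exposure of wild-type HepG2 cells seeded at 2,000 per well and pre-incubated 5 hr.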
Experiment [3] can be described thus: Caspase-3/7 induction in CHO-K1 cells by small molecules, qHTS cell viability counter screen (AID 1346979). Further: nearly all actives have a fitted effect of over 35% in size. Further: potency means the concentration at half of the fitted maximal effect. Put shortly:
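Cells (CHO-K1, wild type) are plated at 1,500 per well and incubated 5hr. Test compounds in DMSO are then pinned in, followed by 16hr at 37C and 5% CO2. Viability is read by CellTiter-Fluor fluorescence after 1hr.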

Experiment [4] can be described thus: Caspase-3/7 induction in CHO-K1 cells by small molecules, qHTS assay (AID 1346980). Further: nearly all actives have a fitted effect of over 15% in size. Put shortly: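 Luminescent Caspase-Glo 3/7 read (30min, room temperature) quantified apoptosis induction. Cells were wild-type CHO-K1, treated with compound for 17hr at 37 C and 5% CO2.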
A short description of experiment [5]: Caspase-3/7 induction in HepG2 cells by small molecules, qHTS cell viability counter screen (AID 1346981). Further: series mostly up to about 92 µM; nearly all actives have a fitted effect of over 30% in size. Put shortly:
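Viability determined by CellTiter-Fluor fluorescence in HepG2 wells also used for the luminescent Caspase-Glo 3/7 read. Compounds were present for 16 hr at 37 C, 5% CO2 before reagent addition.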

For experiment [6], the target named is Nuclear receptor subfamily 1 group I member 2 (Homo sapiens) (UniProt O75469). As to the kind of experiment: Human pregnane X receptor (PXR) small molecule agonists, qHTS assay (AID 1346982). Further: nearly all actives have a fitted effect of over 35% in size. Further: potency means the concentration at half of the fitted maximal effect. In a few lines: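 Compound-induced hPXR transactivation of a CYP3A4 luciferase reporter was scored in HepG2 PXR-Luc cells over 24 hr at 37 C, 5% CO2, by luminescence.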
Chain of Nuclear receptor subfamily 1 group I member 2 (Homo sapiens) (O75469 whole entry, looked up): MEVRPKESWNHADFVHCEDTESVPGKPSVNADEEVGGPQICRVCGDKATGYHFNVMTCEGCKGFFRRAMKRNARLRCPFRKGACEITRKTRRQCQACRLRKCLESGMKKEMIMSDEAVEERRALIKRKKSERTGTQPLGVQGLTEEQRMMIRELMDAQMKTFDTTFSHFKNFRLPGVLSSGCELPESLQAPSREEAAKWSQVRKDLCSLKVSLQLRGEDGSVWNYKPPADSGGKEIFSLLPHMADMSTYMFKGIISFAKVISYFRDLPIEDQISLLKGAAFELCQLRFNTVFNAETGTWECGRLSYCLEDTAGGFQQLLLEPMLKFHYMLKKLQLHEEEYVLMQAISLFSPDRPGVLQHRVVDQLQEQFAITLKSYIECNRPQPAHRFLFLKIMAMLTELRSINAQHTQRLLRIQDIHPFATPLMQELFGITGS

The target in experiment [7] is Cytochrome P450 2D6 (Homo sapiens) (UniProt P10635). Briefly: Cytochrome P450 Family 2 Subfamily D Member 6 (CYP2D6) small molecule antagonists: luciferase reporter qHTS assay (AID 1671196). Further: nearly all actives have a fitted effect of over 50% in size. Further: potency means the concentration at half of the fitted maximal effect. In a few lines:
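Each well received CYP2D6 with its proluciferin substrate and chemical, sat 10 min, then got NADPH regeneration solution for 1 h at room temperature. Luminescence in RLU served as the activity measure.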
In general terms: Reporter assays use an easily measured gene product as a stand-in for the process of interest.

The target of experiment [8] is Cytochrome P450 2C19 (Homo sapiens) (UniProt P33261). As to the kind of experiment: Cytochrome P450 Family 2 Subfamily C Member 19 (CYP2C19) small molecule antagonists: luciferase reporter qHTS assay (AID 1671197). Further: nearly all actives have a fitted effect of over 65% in size. Further: potency means the concentration at half of the fitted maximal effect. Put shortly:
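P450-Glo CYP2C19 screening system; proluciferin substrate; DMSO compound stocks; 10 min RT preincubation; NADPH regeneration, 1 h at 37C; luciferin detection reagent, 20 min RT; luminescence as RLU.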

In experiment [9] the target is Cytochrome P450 2C9 (Homo sapiens) (UniProt P11712). As to the kind of experiment: Cytochrome P450 Family 2 Subfamily C Member 9 (CYP2C9) small molecule antagonists: luciferase reporter qHTS assay (AID 1671198). Further: nearly all actives have a fitted effect of over 50% in size. Further: potency means the concentration at half of the fitted maximal effect. Put shortly:
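Enzyme-substrate mix preincubated with compound 10 min at room temperature; reaction started with NADPH regeneration solution, 1 h 37C. Luminescent luciferin product read after 20 min detection reagent.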

Experiment [10] concerns the target Voltage-gated inwardly rectifying potassium channel KCNH2 (Homo sapiens) (UniProt Q12809). Briefly: Human Ether-a-go-go-Related Gene (hERG) channel small molecule antagonists: fluorescence cell-based qHTS assay (AID 1671200).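 Further: hERG-expressing U2OS cells given a thallium stimulus after FluxOR II dye loading; series mostly up to about 77 µM; nearly all actives have a fitted effect of over 50% in size.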 In a few lines: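 Channel function was assessed by thallium flux. Cells seeded the previous day and kept at 37 C took up FluxOR II dye over 1 h in the dark at room temperature, then sat another 10 min before stimulation.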
(The hERG channel carries a current that helps repolarise heart muscle cells.)

Experiment [11] concerns the target Nuclear receptor subfamily 1 group I member 2 (Rattus norvegicus) (UniProt Q9R1A7). As to the kind of experiment: Rat pregnane X receptor (rPXR) activation by small molecules, qHTS assay (AID 1346983). Further: nearly all actives have a fitted effect of over 20% in size. The settings on record: rPXR luciferase reporter cells, One-Glo luminescence, 24 h; max activation: active compounds read high. In a few lines: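 Luminescent readout (One-Glo luciferase, 30 min room temperature) followed 24 hr compound treatment at 37 C of rPXR cells plated 2,000 per well and preincubated 5hr; qHTS format with compounds delivered in DMSO.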

The target in experiment [12] is Nuclear receptor subfamily 1 group I member 2 (Homo sapiens) (UniProt O75469). Briefly: CYP3A4 induction through human pregnane X receptor (PXR) by small molecules, qHTS assay (AID 1346984). Further: nearly all actives have a fitted effect of over 40% in size. In a few lines: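 Readings come from a luciferase reporter: DPX-2 cells, which are HepG2 cotransfected with PXR and a CYP3A4-promoter construct, were exposed to test compounds for 24 h at 37C before One-Glo detection.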

Experiment [13] concerns the target Cytochrome P450 3A4 (Homo sapiens) (UniProt P08684). Briefly: Cytochrome P450 Family 3 Subfamily A Member 4 (CYP3A4) small molecule antagonists: luciferase reporter qHTS assay (AID 1671201). Put shortly: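 Compounds in DMSO were pin-transferred onto CYP3A4 enzyme-substrate mix and held 10 min at room temperature. NADPH regenerating solution started the reaction for 1 h; luciferin detection reagent stopped it, and luminescence was read after 20 min.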

The target of experiment [14] is Cytochrome P450 1A2 (Homo sapiens) (UniProt P05177). As to the kind of experiment: Cytochrome P450 Family 1 Subfamily A Member 2 (CYP1A2) small molecule antagonists: luciferase reporter qHTS assay (AID 1671199). Further: nearly all actives have a fitted effect of over 50% in size. Further: potency means the concentration at half of the fitted maximal effect. Put shortly: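 Enzymatic CYP1A2 assay, human, luminescent: 10 min compound–enzyme–substrate preincubation, 1 h NADPH-dependent turnover, 20 min detection step, room temperature throughout. Reduced light indicates lower CYP1A2 activity.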
Chain of Cytochrome P450 1A2 (Homo sapiens) (P05177 whole entry, looked up): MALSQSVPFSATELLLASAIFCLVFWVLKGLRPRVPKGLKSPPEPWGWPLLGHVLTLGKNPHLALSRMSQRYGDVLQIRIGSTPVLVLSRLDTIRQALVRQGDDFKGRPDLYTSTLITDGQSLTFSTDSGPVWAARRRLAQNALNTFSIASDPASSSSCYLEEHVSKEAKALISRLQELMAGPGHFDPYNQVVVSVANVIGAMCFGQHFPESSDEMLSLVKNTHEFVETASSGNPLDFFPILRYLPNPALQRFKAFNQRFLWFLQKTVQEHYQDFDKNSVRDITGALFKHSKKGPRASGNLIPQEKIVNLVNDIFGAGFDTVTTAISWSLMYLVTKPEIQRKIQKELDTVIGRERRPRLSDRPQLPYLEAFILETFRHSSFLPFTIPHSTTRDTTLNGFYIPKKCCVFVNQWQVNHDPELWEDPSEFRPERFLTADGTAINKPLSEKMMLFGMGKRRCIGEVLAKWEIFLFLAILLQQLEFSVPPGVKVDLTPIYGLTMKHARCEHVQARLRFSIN

A number with no mark means an inactive call. Results filed as inconclusive are left out. The source made the active and inactive calls. The call rests on the fitted dose curve; in most records, active means well fitted curve in the direction sought with a large enough effect in the repeat runs; inconclusive means weak or mixed curves; inactive means no such curve, though single readings can be large; an effect the other way counts as inactive or inconclusive.
On the % scale 0 is the no-effect control and ±100 the full control effect.

Chain of Cytochrome P450 2D6 (Homo sapiens) (P10635 whole entry, looked up): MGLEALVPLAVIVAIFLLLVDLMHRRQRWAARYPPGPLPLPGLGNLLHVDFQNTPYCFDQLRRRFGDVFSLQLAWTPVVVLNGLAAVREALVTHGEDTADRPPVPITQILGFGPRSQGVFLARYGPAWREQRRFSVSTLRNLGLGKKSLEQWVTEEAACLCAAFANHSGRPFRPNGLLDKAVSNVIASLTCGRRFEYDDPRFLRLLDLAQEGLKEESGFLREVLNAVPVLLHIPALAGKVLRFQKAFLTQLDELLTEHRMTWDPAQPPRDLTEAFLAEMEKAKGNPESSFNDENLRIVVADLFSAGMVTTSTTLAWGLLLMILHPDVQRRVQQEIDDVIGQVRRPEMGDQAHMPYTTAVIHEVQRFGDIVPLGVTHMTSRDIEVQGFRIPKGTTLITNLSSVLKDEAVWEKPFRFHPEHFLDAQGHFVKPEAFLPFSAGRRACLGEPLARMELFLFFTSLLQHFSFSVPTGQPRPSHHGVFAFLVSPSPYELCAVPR
Chain of Cytochrome P450 3A4 (Homo sapiens) (P08684 whole entry, looked up): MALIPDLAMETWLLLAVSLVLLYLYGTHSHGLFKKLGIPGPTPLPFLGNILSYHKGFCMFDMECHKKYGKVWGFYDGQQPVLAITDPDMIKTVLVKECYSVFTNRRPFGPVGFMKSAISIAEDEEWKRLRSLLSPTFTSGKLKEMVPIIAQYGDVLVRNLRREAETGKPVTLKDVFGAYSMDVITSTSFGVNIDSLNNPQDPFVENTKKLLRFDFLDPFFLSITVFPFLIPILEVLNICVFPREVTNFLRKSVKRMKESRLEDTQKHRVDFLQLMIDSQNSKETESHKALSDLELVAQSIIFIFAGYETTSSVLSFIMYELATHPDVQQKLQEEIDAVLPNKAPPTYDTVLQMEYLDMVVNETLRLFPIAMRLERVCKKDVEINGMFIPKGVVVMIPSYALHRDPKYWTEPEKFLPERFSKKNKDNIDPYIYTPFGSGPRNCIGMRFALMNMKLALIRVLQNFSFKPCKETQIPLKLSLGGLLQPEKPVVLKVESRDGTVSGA
Chain of Voltage-gated inwardly rectifying potassium channel KCNH2 (Homo sapiens) (Q12809 whole entry, looked up): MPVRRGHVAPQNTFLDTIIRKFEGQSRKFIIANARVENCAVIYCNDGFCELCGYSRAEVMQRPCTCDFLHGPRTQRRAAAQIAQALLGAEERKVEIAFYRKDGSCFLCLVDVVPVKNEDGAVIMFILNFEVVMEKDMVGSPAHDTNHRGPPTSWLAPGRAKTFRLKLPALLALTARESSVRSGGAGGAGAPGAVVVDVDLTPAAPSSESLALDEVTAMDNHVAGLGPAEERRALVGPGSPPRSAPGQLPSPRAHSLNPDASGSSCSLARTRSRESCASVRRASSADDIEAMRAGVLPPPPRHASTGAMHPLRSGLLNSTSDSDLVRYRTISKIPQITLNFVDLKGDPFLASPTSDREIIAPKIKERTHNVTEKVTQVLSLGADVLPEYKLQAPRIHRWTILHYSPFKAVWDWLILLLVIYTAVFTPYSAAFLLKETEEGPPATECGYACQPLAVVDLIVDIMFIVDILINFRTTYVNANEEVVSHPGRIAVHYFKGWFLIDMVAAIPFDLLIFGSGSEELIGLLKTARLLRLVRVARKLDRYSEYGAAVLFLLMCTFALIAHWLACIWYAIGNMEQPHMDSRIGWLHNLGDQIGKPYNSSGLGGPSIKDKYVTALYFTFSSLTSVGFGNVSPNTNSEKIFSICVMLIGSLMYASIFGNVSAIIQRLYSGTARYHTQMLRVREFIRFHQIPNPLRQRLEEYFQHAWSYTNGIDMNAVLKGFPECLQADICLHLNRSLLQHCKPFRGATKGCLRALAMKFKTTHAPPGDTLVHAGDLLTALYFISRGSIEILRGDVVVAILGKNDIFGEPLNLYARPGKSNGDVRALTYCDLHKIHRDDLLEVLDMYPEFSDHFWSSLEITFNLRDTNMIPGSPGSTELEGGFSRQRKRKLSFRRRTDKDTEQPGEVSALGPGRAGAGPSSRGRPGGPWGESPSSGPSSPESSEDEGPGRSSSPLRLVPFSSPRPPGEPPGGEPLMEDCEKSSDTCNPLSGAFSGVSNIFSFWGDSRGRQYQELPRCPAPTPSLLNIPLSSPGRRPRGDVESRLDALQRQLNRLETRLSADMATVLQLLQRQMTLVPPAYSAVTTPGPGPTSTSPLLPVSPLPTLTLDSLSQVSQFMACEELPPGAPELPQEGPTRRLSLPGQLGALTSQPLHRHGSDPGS
Chain of Cytochrome P450 2C19 (Homo sapiens) (P33261 whole entry, looked up): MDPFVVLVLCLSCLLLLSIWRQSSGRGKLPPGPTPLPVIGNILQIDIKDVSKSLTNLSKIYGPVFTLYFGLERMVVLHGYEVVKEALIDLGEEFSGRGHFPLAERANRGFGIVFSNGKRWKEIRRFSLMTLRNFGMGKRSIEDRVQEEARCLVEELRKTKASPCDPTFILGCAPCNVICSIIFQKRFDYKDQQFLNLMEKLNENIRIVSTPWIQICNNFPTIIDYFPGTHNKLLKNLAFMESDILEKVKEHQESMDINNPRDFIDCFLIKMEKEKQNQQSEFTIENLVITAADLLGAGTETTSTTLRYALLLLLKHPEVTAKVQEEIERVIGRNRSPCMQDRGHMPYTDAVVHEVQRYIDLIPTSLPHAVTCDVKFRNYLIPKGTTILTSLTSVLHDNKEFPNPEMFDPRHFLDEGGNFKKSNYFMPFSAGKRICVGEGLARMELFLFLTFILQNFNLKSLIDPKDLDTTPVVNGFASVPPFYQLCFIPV
Chain of Cytochrome P450 2C9 (Homo sapiens) (P11712 whole entry, looked up): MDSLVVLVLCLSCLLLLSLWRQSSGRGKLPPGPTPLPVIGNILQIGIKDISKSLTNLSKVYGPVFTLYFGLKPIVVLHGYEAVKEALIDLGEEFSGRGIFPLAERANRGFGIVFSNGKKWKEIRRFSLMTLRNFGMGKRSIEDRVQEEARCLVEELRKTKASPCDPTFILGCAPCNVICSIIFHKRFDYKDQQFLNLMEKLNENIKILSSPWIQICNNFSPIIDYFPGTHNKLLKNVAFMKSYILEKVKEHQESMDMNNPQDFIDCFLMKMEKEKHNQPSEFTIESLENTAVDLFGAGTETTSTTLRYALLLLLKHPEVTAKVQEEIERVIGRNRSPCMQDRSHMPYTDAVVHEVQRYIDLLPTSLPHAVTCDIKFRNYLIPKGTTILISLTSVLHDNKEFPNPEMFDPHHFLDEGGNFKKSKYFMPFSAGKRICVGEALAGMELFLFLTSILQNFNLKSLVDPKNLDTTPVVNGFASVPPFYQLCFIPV
Chain of Nuclear receptor subfamily 1 group I member 2 (Rattus norvegicus) (Q9R1A7 whole entry, looked up): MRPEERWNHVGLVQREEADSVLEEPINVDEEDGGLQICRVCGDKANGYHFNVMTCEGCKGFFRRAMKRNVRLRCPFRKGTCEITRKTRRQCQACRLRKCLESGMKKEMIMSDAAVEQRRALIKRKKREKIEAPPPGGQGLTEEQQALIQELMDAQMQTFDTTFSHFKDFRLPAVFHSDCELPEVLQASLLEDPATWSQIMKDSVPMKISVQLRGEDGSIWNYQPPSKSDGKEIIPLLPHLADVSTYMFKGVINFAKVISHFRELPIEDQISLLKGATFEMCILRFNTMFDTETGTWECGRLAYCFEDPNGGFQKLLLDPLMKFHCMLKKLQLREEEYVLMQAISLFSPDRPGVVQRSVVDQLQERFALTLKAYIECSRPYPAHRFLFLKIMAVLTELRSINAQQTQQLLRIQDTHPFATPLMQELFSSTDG

As to `Cc1ccc2c(Cl)cc(Cl)c(O)c2n1`, the Potency result in experiment [1], in experiment [2], in [3], in [4], in experiment [5] and in experiment [6] was “inactive” each time. Also, the Potency result in experiment [7], in experiment [8], in experiment [9] and in [10] was “inactive” each time.
As to `COc1ccc(CN(CCN(C)C)c2ncccn2)cc1`, the Potency result in [1], in experiment [2], in experiment [3], in experiment [4], in experiment [5] and in [6] was “inactive” in each case. The Potency result in experiment [12], in experiment [9] and in [13] was “inactive” in each case. Besides, the max activation in [11] was -0.0529%. For the same molecule, the figures for the Potency in [7] and in [8] were 0.692 µM (active) and 21.9 µM (active), respectively.
For `CC1=C(C)C(=O)C(CCCCC#CCCCC#CCO)=C(C)C1=O`, the Potency result in experiment [1], in experiment [2], in experiment [4] and in [5] was “inactive” each time. Besides, the Potency was 29.8 µM (active) in [3]; 26.6 µM (active) in experiment [6]; 15.5 µM (active) in experiment [7]; 11 µM (active) in experiment [8]; 6.92 µM (active) in experiment [9]; 4.9 µM (active) in [14].
On to `CC(C)(C)NCC(O)COc1ccc(NC(=O)NC2CCCCC2)cc1` (centres undefined), for which the Potency result in experiment [1], in [2], in experiment [3], in experiment [4], in experiment [5] and in experiment [6] was “inactive” in each case. The Potency entry in experiment [12], in [7], in [8], in [9] and in experiment [10] was “inactive” throughout. In addition, in experiment [11], the max activation is 0.0743%.
In the case of `C1=COCCC1`, the Potency result in experiment [1], in experiment [2], in experiment [3], in [4], in experiment [5] and in experiment [6] was “inactive” throughout. In addition, the Potency result in [7], in experiment [8], in [9], in [14] and in [13] was “inactive” each time.
Regarding `Clc1nc2ccccc2nc1Cl`, the Potency entry in [1], in [2], in experiment [3], in experiment [4], in [5] and in [8] was “inactive” each time. Besides, in experiment [9], the Potency result is “inactive”. The figures for the Potency in [6] and in [7] were 61.8 µM (active) and 64 µM (active), respectively.
For `Nc1ccc(F)cc1F`, the Potency entry in experiment [1], in experiment [2], in [3], in experiment [4], in experiment [5] and in experiment [6] was “inactive” in each case. Besides, the Potency entry in experiment [7], in [8], in experiment [9], in [14] and in experiment [10] was “inactive” in each case.
In the case of `COc1ccc(/C=C/c2cc(OC)cc(=O)o2)cc1`, the Potency entry in [1], in experiment [2], in experiment [3], in experiment [4], in experiment [5] and in [7] was “inactive” in each case. Also, the Potency result in experiment [9], in experiment [10] and in experiment [13] was “inactive” each time. In addition, the Potency is 8.84 µM (active) in experiment [6], 4.09 µM (active) in [8] and 9.15 µM (active) in [14].
Take `CO[C@@H]1COCC[C@@H]1N[C@@H]1CC[C@@](C(=O)N2CCc3ncc(C(F)(F)F)cc3C2)(C(C)C)C1`: the Potency result in experiment [1], in [2], in experiment [3], in experiment [4], in experiment [5] and in [6] was “inactive” throughout. Also, the Potency result in [8], in [9], in [14] and in experiment [10] was “inactive” in each case. In addition, in [7], the Potency is 35.4 µM (active).
Turning to `C=CCCC`, the Potency entry in experiment [1], in experiment [2], in experiment [3], in [4], in [5] and in experiment [6] was “inactive” throughout. Further, the Potency entry in experiment [7], in experiment [8], in [9] and in experiment [10] was “inactive” in each case.
Turning to `CCCC(=O)OCCC(C)C`, the Potency entry in experiment [1], in [2], in experiment [3], in experiment [4], in experiment [5] and in [6] was “inactive” throughout. In addition, the Potency result in [7], in experiment [8], in [9], in experiment [14] and in experiment [13] was “inactive” throughout.

Values taken from PubChem BioAssay (Tox21).
